Data from PubChem BioAssay AID1159580 (chemical genetic matrix, 2015).
Several values for one entry are separate records, joined by “and”; a condition that tells them apart may be missing. Equal values may be shown once. Among all 5,500 compounds or so, about 2,000 (36%) were called active. Another 18% or so got no clear call; they are omitted. No stated cut-off is given here; in the data, active means normalized growth mostly below about 0.91 (no sharp cut-off); inconclusive means no clear call, values can overlap the other calls; inactive means mostly above about 0.92. The list shows a part of the results.

Assay: chemical genetic growth profiling, strain panel (AID 1159580);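 further: tested at 20 µM; growth read once vehicle control cultures reached saturation at 30 °C; 1 = growth at the plate median or of vehicle wells; lower values mean less growth of the strain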
Conditions: S. cerevisiae deletion strains, growth OD

Measured: normalized growth

CC(C)N1C(=O)c2ccccc2NS1(=O)=O
inactive: locus YAL013W, strain DEP1, hits give low values 1 | locus YAL021C, strain ccr4, hits give low values 0.947 | locus YAL026C, strain drs2, hits give low values 0.976 | locus YAL030W, strain snc1, hits give low values 0.963 | locus YBL061C, strain skt5, hits give low values 0.973 | locus YBR009C, strain hhf1, hits give low values 0.961 | locus YBR021W, strain FUR4, hits give low values 0.966 | locus YBR023C, strain chs3, hits give low values 0.983 | locus YBR171W, strain sec66, hits give low values 0.968 | locus YBR229C, strain ROT2, hits give low values 1 | locus YBR231C, strain swc5, hits give low values 0.994 | locus YBR279W, strain paf1, hits give low values 0.977 | locus YCL011C, strain gbp2, hits give low values 0.962 | locus YCL016C, strain dcc1, hits give low values 0.969 | locus YCL029C, strain bik1, hits give low values 0.999 | locus YCL069W, strain vba3, hits give low values 0.969 | locus YCR088W, strain abp1, hits give low values 0.978 | locus YDL005C, strain med2, hits give low values 0.973 | locus YDL035C, strain GPR1, hits give low values 1.01 | locus YDL040C, strain nat1, hits give low values 0.972 | locus YDL074C, strain BRE1, hits give low values 1.02 | locus YDL101C, strain DUN1, hits give low values 1.01 | locus YDL134C, strain PPH21, hits give low values 0.998 | locus YDL185W, strain tfp1, hits give low values 1 | locus YDL192W, strain arf1, hits give low values 1.01 | locus YDR001C, strain nth1, hits give low values 0.955 | locus YDR069C, strain doa4, hits give low values 0.995 | locus YDR101C, strain arx1, hits give low values 0.999 | locus YDR137W, strain rgp1, hits give low values 0.971 | locus YDR150W, strain NUM1, hits give low values 0.996 | locus YDR159W, strain sac3, hits give low values 1.02 | locus YDR162C, strain NBP2, hits give low values 1.02 | locus YDR195W, strain ref2 0.935 | locus YDR297W, strain sur2, hits give low values 0.988 | locus YDR318W, strain mcm21, hits give low values 1.01 | locus YDR334W, strain swr1, hits give low values 0.957 | locus YDR335W, strain msn5, hits give low values 0.978 | locus YDR388W, hits give low values 0.998 | locus YDR392W, strain spt3, hits give low values 1.02 | locus YDR502C, strain sam2, hits give low values 1.01 | locus YEL003W, strain gim4, hits give low values 0.973 | locus YEL037C, strain rad23, hits give low values 0.976 | locus YEL061C, strain CIN8 (second series), hits give low values 0.966 | locus YEL061C, strain CIN8, hits give low values 0.992 | locus YER015W, strain faa2, hits give low values 0.966 | locus YER016W, strain bim1, hits give low values 0.965 | locus YER110C, hits give low values 1 | locus YER111C, strain swi4, hits give low values 0.979 | locus YER155C, strain BEM2 (second series), hits give low values 1 | locus YER155C, strain BEM2, hits give low values 0.994 | locus YER167W, strain BCK2, hits give low values 1 | locus YFR010W, strain ubp6, hits give low values 0.96 | locus YGL078C, strain dbp3, hits give low values 0.993 | locus YGL086W, strain mad1, hits give low values 0.996 | locus YGL167C, strain pmr1, hits give low values 0.958 | locus YGL173C, strain kem1, hits give low values 0.979 | locus YGL227W, strain vid30, hits give low values 0.989 | locus YGL240W, strain doc1, hits give low values 1 | locus YGL248W, strain PDE1, hits give low values 1.01 | locus YGL253W, strain hxk2, hits give low values 0.984 | locus YGR078C, strain PAC10, hits give low values 0.995 | locus YGR135W, strain pre9, hits give low values 1.01 | locus YGR229C, strain SMI1, hits give low values 1.02 | locus YGR252W, strain gcn5, hits give low values 1.01 | locus YHR013C, strain ard1, hits give low values 0.95 | locus YHR027C, strain rpn1, hits give low values 0.968 | locus YHR030C, strain SLT2, hits give low values 0.972 and 0.994 | locus YHR079C, strain IRE1 (second series), hits give low values 1 | locus YHR079C, strain IRE1, hits give low values 0.982 | locus YHR094C, strain hxt1, hits give low values 0.996 | locus YHR129C, strain ARP1, hits give low values 0.996 | locus YHR142W, strain chs7, hits give low values 0.962 | locus YHR200W, strain rpn10, hits give low values 0.995 | locus YIL066C, strain RNR3, hits give low values 1.03 | locus YIL073C, strain SPO22, hits give low values 1.07 | locus YIL125W, strain kgd1, hits give low values 1.01 | locus YIR030C, strain dcg1, hits give low values 0.997 | locus YJL092W, strain hpr5, hits give low values 0.971 | locus YJL095W, strain BCK1 (second series), hits give low values 0.969 | locus YJL095W, strain BCK1, hits give low values 1.01 and 0.986 | locus YJL115W, strain asf1, hits give low values 0.956 | locus YJL129C, strain trk1, hits give low values 0.961 | locus YJL134W, strain LCB3, hits give low values 1 | locus YJL154C, strain vps35, hits give low values 0.963 | locus YJL164C, strain tpk1, hits give low values 0.988 | locus YJL166W, strain qcr8, hits give low values 0.987 | locus YJL168C, strain set2, hits give low values 1 | locus YJL187C, strain SWE1 (second series), hits give low values 0.997 | locus YJR043C, strain POL32, hits give low values 1 | locus YJR066W, strain TOR1, hits give low values 0.962 | locus YJR075W, strain HOC1, hits give low values 1.02
